About 880 (0.9%) of roughly 98,000 compounds were called active. Cut-off read from the data, not from the text of the source: active = inhibition above about 30%; inactive = the rest. Only a selection was taken, and actives are over-represented in it overall.
assay: phenotypic screen on post-Golgi transport, primary screen (AID 739); conditions: post-Golgi transport phenotypic cell assay; at 10 µM; active compounds read high;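 note: yeast cells grown in 1536-well plates; yeast grown about 18 h at 30C before absorbance read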

inhibition, inactive:
COc1cc(/C=N/O)cc(Br)c1OS(=O)(=O)c1ccc(C)cc1 2.99%
CC(=O)c1cccc(NC(=O)N2CCCC2C(=O)NCCc2ccccc2)c1 (stereo unspecified) 20%
CC(C)Cn1cnc2c1c(=O)n(CC(O)c1ccccc1)c(=O)n2CC(C)C (stereo unspecified) 2.02%
O=C(Nc1ccc(Cl)cc1)c1cc2nc(C3CC3)cc(C(F)(F)F)n2n1 12%
Cc1cc(C(=O)Nc2ccccc2N2CCOCC2)c2ccccc2n1 -2.05%
O=c1c2ccccc2oc2nc3n(c(=O)c12)CCCS3 5.66%
CCCOc1cc(C)c(S(=O)(=O)n2nnc3ccccc32)cc1C 0.66%
CC1=NCCN1S(=O)(=O)c1ccc(Br)c(C)c1 3.83%
CCn1c2ccccc2c2cc(NC(=S)N3CCOCC3)ccc21 8.17%
Cc1ccccc1OCC(=O)Nc1ccc(N2CCN(C(=O)C(C)C)CC2)c(Cl)c1 -4.22%
CCCc1noc2c1/C(=N\O)CCC2 13.6%
CCc1c(-c2ccccc2)nc(N)c(C#N)c1-c1cccs1 2.36%
O=C(NCc1ccccc1)C1CCCN(S(=O)(=O)c2cccs2)C1 (stereo unspecified) 0%
COCCNC(=O)COc1ccc(C)c(C)c1 4.17%
O=C(CNC(=O)c1ccc(Cl)cc1Cl)NCC(=O)Nc1ccccc1N1CCOCC1 -6.67%
Cc1ccc(CNC(=O)c2ccccc2CCc2ccccc2)cc1 -2.21%
COC(=O)c1ccc(CSc2nncn2C)cc1 1.45%
O=C(COC(=O)c1ccccc1NC(=O)c1ccco1)Nc1ccc2c(c1)OC(F)(F)O2 -2.04%
CN1CCN(c2ccc(NC(=O)COc3ccc(Cl)cc3Cl)cc2)CC1 0.47%
COc1cc(SC)ccc1C(=O)NCCOc1ccccc1Cl 4.48%
Clc1ccc(C2CC(c3cccs3)n3ncnc3N2)cc1Cl (stereo unspecified) 1.99%
COc1ccc(/C=C2/S/C(=N/N=C3\CC4CCC3(C)C4(C)C)NC2=O)cc1 (stereo unspecified) -0.32%
Cc1nn(CC(=O)Nc2nc3ccccc3s2)c(C)c1[N+](=O)[O-] -1.92%
COc1cccc(OCC(O)CN2CCN(CCO)CC2)c1 (stereo unspecified) 3.01%
COc1ccc(C(=O)Nc2ncc3c(n2)-c2ccccc2CC3)cc1 16.5%
CCN(CC)C(=O)CSc1nc2ccccc2n1CC(=O)N1CCN(c2ccccc2OC)CC1 11.2%
CCN(CC(=O)NC1CCS(=O)(=O)C1)c1nc(-c2cccnc2)nc2ccccc12 (stereo unspecified) 3.37%
Cc1nc2ccccc2c(=O)n1CCCn1ccnc1 2.21%
COc1cc(OC)c(/C=N/NC(=O)c2ccc([N+](=O)[O-])cc2)cc1Br -4.41%
CCC(=O)Nc1cccc(NC(=O)c2cccnc2)c1 -2.1%
O=C(CSc1ccc(/C=N/NC(=O)c2cccc(F)c2)o1)Nc1ccccc1 -2.85%
CC1=CC(C)(C)N(C(=O)CSc2nccn2C)c2cc(C)ccc21 5.13%
Nc1c(-c2ccc(F)cc2)cnc2ncnn12 15.1%
CCOc1ccc(OCC)c(NC(=O)CN(C)S(=O)(=O)c2cccc3nsnc23)c1 1.42%
COC(=O)C(C(=O)Nc1cccc(C)n1)C1CCCCCC1 (stereo unspecified) -2.06%
COc1cc(OC)c(NC(=O)c2ccc(Br)o2)cc1Cl 6.31%
COC(=O)c1ccccc1OCC(=O)N1CCN(c2ccc(Cl)cc2)CC1 5.12%
COC(=O)c1c(NC(=O)c2cccs2)sc2c1CCCC2 3.23%
CCOc1ccc(N(CC(=O)NC2CCCCCC2)S(=O)(=O)c2c(C)[nH]c(=O)[nH]c2=O)cc1 -2.87%
COc1ccc2c(c1)CCc1c(C(=O)N3CCCC3)noc1-2 -1.12%
O=C(CCC(=O)OCc1cccc(C(=O)Oc2ccccc2)c1)Nc1cccc2ccccc12 -3.63%
CCCCCCC(=O)Nc1nc(C)c(-c2csc(Nc3cc(Cl)ccc3OC)n2)s1 -2.77%
COCCn1c(SCc2nc3cc(OC)c(OC)cc3c(=O)[nH]2)nnc1-c1ccncc1 6.95%
O=C1N=C2SCCN2/C1=C\c1c(Cl)cccc1Cl -3.72%
Fc1ccc(N2N=C(c3cccs3)CC2c2ccco2)c(F)c1 (stereo unspecified) 8.56%
COc1ccc2c(Cl)c(C(=O)NCc3ccco3)sc2c1 -10.7%
COc1cccc(-c2nc(S(=O)(=O)c3ccccc3)c(N3CCOCC3)o2)c1 -8.86%
O=C(CCCCCn1c(=O)[nH]c2ccccc2c1=O)NCCc1c[nH]c2ccccc12 -3.35%
CCN(CC)CCCNC(=O)CCc1ccccc1 3.7%

inhibition, active:
Cc1ccc(C2(C(F)(F)F)N=C3Sc4cc(C)cc(C)c4N3C(=O)N2)cc1 (stereo unspecified) 90.2%
CC(NC(=O)CSc1nc2c(cc1C#N)CN(C)CC2)c1ccccc1 (stereo unspecified) 60.2%
CCOC(=O)c1cc2cc(C)ccc2[nH]1 39.6%
CCN1CCN(c2c(Cl)cccc2NC(=O)c2ccc(Br)o2)CC1 30.4%
COc1ccc(-c2cc(C(F)(F)F)nc(S(C)(=O)=O)n2)cc1OC 54.9%
Cc1ccc(OCC(O)CN2CCN(CC(O)COc3ccc(C)cc3Cl)CC2)c(Cl)c1 (stereo unspecified) 67.9%
O=C(C1CCN(S(=O)(=O)c2cccs2)CC1)N1CCCCCC1 34.1%
COc1cccc(NC(=O)C2CCCN2C(=O)OCc2ccccc2)c1 (stereo unspecified) 32%
COc1c(C)cccc1C(=O)Nc1cc(Cl)ccc1N1CCOCC1 64.3%
Cc1ccc(NC(=O)COc2ccc(-n3ccnc3)cc2)cc1Cl 48.8%
COc1cccc(-c2cc3nc4c(c(N5CCC6(CC5)OCCO6)n3n2)CCCC4)c1 45.5%
COc1ccc(NC(=O)/C(Cl)=C(/Cl)S(=O)Cc2ccc(C)cc2)cn1 (stereo unspecified) 107%
